Measurements published in PubChem BioAssay AID2796 (The Scripps Research Institute Molecular Screening Center, 2010).
Out of some 320,000 compounds screened, about 8,000 (2.5%) were called active. Rule as the data show it: active = activation above about 47%; inactive = the rest. For the sample, actives were picked, then their nearest neighbours and some compounds at random.

target: Aryl hydrocarbon receptor (Homo sapiens) (UniProt P35869); assay: AHR activators, primary screen, cell-based, luminescence, luciferase reporter, human (AID 2796); details: AHR-responsive luciferase reporter cells, at 5 µM, hits give high values;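 also: 0% = vehicle wells and 100% = reference agonist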
Sequence (P35869 whole entry, looked up): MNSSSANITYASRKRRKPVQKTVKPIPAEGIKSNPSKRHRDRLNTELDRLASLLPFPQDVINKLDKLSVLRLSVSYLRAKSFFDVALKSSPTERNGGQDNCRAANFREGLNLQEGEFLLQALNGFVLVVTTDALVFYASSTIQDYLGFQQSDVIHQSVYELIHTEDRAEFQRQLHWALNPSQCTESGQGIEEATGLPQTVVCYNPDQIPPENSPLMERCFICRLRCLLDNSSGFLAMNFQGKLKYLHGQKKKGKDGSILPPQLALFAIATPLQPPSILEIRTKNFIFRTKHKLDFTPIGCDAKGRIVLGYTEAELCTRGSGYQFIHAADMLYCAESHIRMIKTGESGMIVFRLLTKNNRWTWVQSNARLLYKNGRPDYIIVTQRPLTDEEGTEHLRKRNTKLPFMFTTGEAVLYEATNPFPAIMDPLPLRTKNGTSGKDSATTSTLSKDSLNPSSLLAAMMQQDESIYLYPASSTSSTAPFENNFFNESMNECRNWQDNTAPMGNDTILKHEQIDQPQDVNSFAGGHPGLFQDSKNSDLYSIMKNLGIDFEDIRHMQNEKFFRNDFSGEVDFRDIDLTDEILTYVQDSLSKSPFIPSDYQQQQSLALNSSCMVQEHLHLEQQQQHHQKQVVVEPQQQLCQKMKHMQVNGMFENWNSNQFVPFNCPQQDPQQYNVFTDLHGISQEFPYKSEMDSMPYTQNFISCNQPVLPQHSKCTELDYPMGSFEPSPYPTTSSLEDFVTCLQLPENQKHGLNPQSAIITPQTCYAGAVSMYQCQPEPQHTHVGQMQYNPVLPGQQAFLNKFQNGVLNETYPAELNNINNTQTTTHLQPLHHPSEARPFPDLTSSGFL

activation, inactive:
CN(Cc1ccccc1)C(=O)C(=O)c1cn(CC(=O)N2CCCC2)c2ccccc12 0.47%
COc1cccc(NC(=O)Cn2cnc3sc(C)c(S(=O)(=O)N4CCN(C)CC4)c3c2=O)c1 3.14%
O=C(Nc1cccc(F)c1)c1cc(-c2ccco2)nc2ccccc12 33.2%
COc1ccc(Cc2nnc(NC(=O)c3cc(OC)c(OC)c(OC)c3)s2)cc1OC 0.25%
COc1ccc(C(=O)Nc2ccccc2C(=O)N/N=C/c2ccc(O)c(OC)c2)cc1 8.36%
COc1ccccc1C(=O)NCCC(=O)NN1C(=O)NC2(CCCCC2)C1=O -0.92%
COc1ccc2sc(-c3ccccc3OC)c(-c3ccc(OCCN4CCCC4)cc3)c2c1 1.65%
O=C(Cc1ccc([N+](=O)[O-])cc1)Nc1ccc(C(=O)N2CCOCC2)cc1 0.42%
Cc1ccc(C(=O)NNc2ncnc3ccccc23)cc1 19.4%
COc1cccc(-c2nnc(SCCOc3ccc4c(C)cc(=O)oc4c3)o2)c1 -2.36%
Cc1nc(Cl)c2oc3ccccc3c2n1 4.72%
CC(C)CNC(=O)COC(=O)c1ccccc1OCC(=O)Nc1ccc(Br)cc1 -3.8%
O=C(CCCN1C(=O)CSc2ncccc21)N1CCN(c2cccc(C(F)(F)F)c2)CC1 1.24%
COc1ccc(Nc2nc(=O)[nH]nc2C)cc1 -3.65%
O=C(Cc1ccccc1)N/N=C/c1ccc(Cl)cc1Cl 1.3%
CC(NC(=O)COc1ccc(-c2ccccc2)cc1)C1CCCO1 (stereo not drawn) 19.8%
CN(C)Cc1c(C#N)c2ccccc2n1C 1.2%
O=C(Nc1nc2ccccc2s1)c1ccc2c(c1)OCO2 6.38%
COc1ccc2cc(C(=O)O)n(CC(=O)c3ccccc3)c2c1 18.9%
O=C(/C=C(O)/C=C/c1ccc(O)cc1)/C=C/c1ccc(O)cc1 -0.31%
C=CC1=C(C(=O)O)N2C(=O)[C@@H](NC(=O)/C(=N\OCC(=O)O)c3csc(N)n3)[C@H]2SC1 -1.86%
O=C(Cn1nnc(N2CCCCC2)n1)c1ccc(Cl)c(Cl)c1 -3.18%
CCN1C(=O)C(C(=O)NC(C)c2ccccc2)C2CC1(C)Oc1ccccc12 (stereo not drawn) 2.9%
COC(=O)Cn1nc(-c2ccccc2)c2cc(Cl)ccc21 1.76%
COc1ccc(NC(=O)c2cnc(NS(=O)(=O)c3ccccc3)nc2)cc1 -2.22%
COc1ccc(C(C(O)C(=O)c2c[nH]c3ccccc23)N2CCN(c3ccccc3)CC2)cc1 (stereo not drawn) 12.8%
COc1ccc(-n2c(=S)[nH]c3sc4c(c3c2=O)CCc2ccccc2-4)cc1 8.98%
COc1ccc(C2=Nc3cc(C)ccc3OC2)cc1 30.2%
CN(CC(=O)NCc1ccncc1)S(=O)(=O)c1ccc(Br)cc1 5.25%
CCC(C(=O)N1CCN(S(=O)(=O)c2sc(C(=O)O)c(C)c2C(=O)O)CC1)c1ccccc1 (stereo not drawn) -0.9%
Cc1nn(Cc2ccccc2)c(C)c1C(=O)NCCCN1CCCC1=O 2.56%
CCc1nc(C)cn1S(=O)(=O)c1cc([N+](=O)[O-])ccc1Cl -0.55%
COc1ccccc1-c1cc(C(=O)N2CCCCC2)no1 32.7%
CC1Cc2ccccc2N1CC(=O)Nc1ccc(S(N)(=O)=O)cc1 (stereo not drawn) 3.1%
COc1ccc(NC(=O)CNc2cc(S(=O)(=O)N3CCOCC3)ccc2N2CCOCC2)c(OC)c1 -1.67%
Cc1noc(C)c1CSCC(=O)Nc1nc2ccc(Oc3ccccc3)cc2s1 17.8%
O=C(OCC(=O)N1CCCC1)c1ccc(Cl)nc1 -1.12%
CCOc1ccc(NS(=O)(=O)c2ccc(Cl)c(C(=O)N(C)Cc3cccnc3)c2)cc1 -0.23%
COc1ccc2c(Cl)c(C(=O)NCc3ccco3)sc2c1 -3%
CCOC(=O)c1cc(NC(=O)c2cccnc2)ccn1 4.05%
CCN(CC)S(=O)(=O)N1CCC(C(=O)NC(C)CCc2ccccc2)CC1 (stereo not drawn) -1.06%
CC12CCC(C(=O)N3CCN(c4ncccn4)CC3)(c3nc4ccccc4nc31)C2(C)C (stereo not drawn) 16.9%
O=S1(=O)CC(NCc2ccccc2)C(Nc2ccc(Cl)cc2)C1 (stereo not drawn) 0.94%
C=CCn1c(=NC(=O)c2ccc(S(=O)(=O)N3CCCC3)cc2)sc2cc(NC(C)=O)ccc21 1.47%
O=C(c1cc2ccccc2s1)N1CCN(c2ccccn2)CC1 27.8%
Cc1cc(F)ccc1S(=O)(=O)Nc1ccc(C(=O)N(C)Cc2ccco2)cc1 -1.13%
Cn1c(=NC(=O)c2cnccn2)sc2ccccc21 13.9%
O=C(Nc1ccccc1C(=O)NCCCn1ccnc1)c1ccc(Cl)cc1Cl 20.3%
COC(=O)c1ccccc1NC(=O)CSc1nnnn1C 3.56%
COc1ccc(/C=N/Nc2ccccc2C(=O)O)cc1 3.83%
COc1cc(OC)cc(-c2nc3ccccc3c(=O)n2NC(=O)c2cccnc2Cl)c1 4.93%
Cc1ccc2[nH]c(=O)c(CN(CC3COCCO3)C(=O)Nc3ccccc3C)cc2c1 (stereo not drawn) 9.5%
O=C(/C=C/c1ccc(Cl)cc1)NCCCn1ccnc1 7.43%
O=C(Nc1ccncc1)c1cc(-c2ccccn2)nc2ccc(Br)cc12 4.97%
Cc1ccc(-n2ncc3c(Nc4cccc(C(=O)O)c4)ncnc32)cc1 -0.95%
O=C(CN1CCN(S(=O)(=O)c2ccc(Cl)s2)CC1)NCc1ccc(Cl)cc1 -0.6%
CC1CCc2c(nc3ncnn3c2Nc2ccc(OC(F)(F)F)cc2)C1 (stereo not drawn) 12.3%
COCCN1C2=C(COC(C)(C)C2)C(=S)NC1c1ccccc1 (stereo not drawn) 0.78%
COc1ccc(OCC(=O)Nc2cc(C)c(Cl)cc2OC)c([N+](=O)[O-])c1 3.52%
Cc1cccc(NC(=O)c2nnn(-c3cccc(C(F)(F)F)c3)c2N)c1 -4.69%
Cn1c(N)c(C(=O)COC(=O)c2ccc3ccccc3c2)c(=O)n(C)c1=O -1.74%
CC(C)(C)c1cc(C(=O)N/N=C/c2ccc([N+](=O)[O-])s2)n[nH]1 -8.74%
O=C(c1c(F)cccc1Cl)N1CCN(S(=O)(=O)c2ccc3c(c2)OCCCO3)CC1 -0.63%
CCOC(=O)CNC(=O)N1c2ccccc2Sc2ccccc21 -1.17%
CCN(CCn1cccn1)Cc1cn[nH]c1-c1ccc(OC)cc1F 1.96%
CCc1ccc(NC(=O)C(=O)N/N=C(\C)CC(=O)NCCOC)cc1 8.77%
COc1cccc(NC(=O)[C@H](Cc2c[nH]c3ccccc23)NC(=O)[C@@H]2Cc3ccccc3CN2)c1 8.95%
O=Cc1c(NCCc2cccc(F)c2)c2ccccc2[nH]c1=O 1.73%
Cc1cnc(C(=O)OCc2c(C)cc(C(C)(C)C)cc2C)cn1 3.96%
O=C(Nc1nnc(-c2ccccc2)o1)c1cc(-c2cccs2)nc2ccccc12 5.25%
CCOC(=O)CN1C(=O)C(=O)c2cc(C)ccc21 -0.46%
CC(=O)Nn1cc2c(=O)n(C)c(=O)n(C)c2c1 1.7%
CC(=O)NCCc1nc2cc(NC(=O)c3ccccc3)ccc2n1C 5.94%
O=C(/C(=C/c1cccc(Cl)c1)c1nc2ccccc2[nH]1)c1ccccc1 44.8%
COc1ccc(NS(=O)(=O)c2ccc(NC(=O)c3ccc(N(C)S(C)(=O)=O)cc3)cc2)cc1 -0.42%
CCCCNC(=O)N1CCCC(N(C)CCc2ccc(OC)c(OC)c2)C1 (stereo not drawn) -0.75%
COc1ccc(-c2cc(C(=O)NCCCN3CCCC3=O)c3ccccc3n2)cc1OC 11.6%
CC1=NNC(=O)C1CC(=O)N/N=C/c1ccncc1 (stereo not drawn) -0.52%

activation, active:
C/C(=N/NC(=S)Nc1ccccc1)c1ccc2c(c1)OCO2 111%
COc1cccc(-c2nc3cc(C)ccc3o2)c1 83.1%
O=C(Cc1c(F)cccc1Cl)Nc1ncc([N+](=O)[O-])s1 48.5%
Cc1ccc2nc(SCc3cn4c(C)cc(C)nc4n3)[nH]c2c1 62.1%
Cc1cc(=O)oc2c1c(C)nn2-c1ccc(Cl)cc1 58%
C=CCSc1nnc2c(n1)-c1cccc3cccc-2c13 56.7%
O=C1N(c2ccc(Cl)cc2)C(c2ccc(Cl)cc2)N2CCCN12 (stereo not drawn) 54.2%
COc1cccc(-n2c(=S)[nH]c3c(oc4ccccc43)c2=O)c1 64.8%
COc1ccc(OC)c(CNC(=O)CCc2nc(-c3cccs3)no2)c1 61.3%
Nc1c(NCCc2ccccc2)c2ccccc2oc1=O 67.9%
Cc1ccc(-c2nc3ccccc3[nH]2)cc1N 47.4%
O=S(=O)(O)Oc1c[nH]c2ccccc12 66.7%
C/C(=N\Nc1nc(Nc2ccccc2)nc(N2CCOCC2)n1)c1cccs1 56.8%
Cc1ccc(NC(=O)CSc2nn3c(=O)c(C)nnc3s2)cc1Cl 72.8%
O=C(Nc1cccc(Cl)c1)C1CCCN(c2cnccn2)C1 (stereo not drawn) 82.4%
Oc1ccc(-c2[nH]ncc2-c2nc3ccccc3s2)c(O)c1 48.9%
O=[N+]([O-])c1ccc(F)cc1Oc1nc(-c2cccnc2)nc2ccccc12 62.5%
S=c1nc2ccccc2c2nc(-c3cccnc3)[nH]n12 83.8%
CCC(C)NCC(=O)Nc1ccc([N+](=O)[O-])cc1C(=O)Nc1ccccc1F (stereo not drawn) 104%
CCNC(=S)N1CCC(c2nc3cc(C)c(C)cc3[nH]2)CC1 84.9%
